Screening data from PubChem BioAssay.
Sm TGR block: inhibitors of Schistosoma mansoni thioredoxin glutathione reductase; Potency, µM (highest dose often 114 µM), for inactives: at the highest dose activity change, negative = inhibition, hits mostly inhibitors; 360,000 tested, 3% active; AID 485364; purified TGR, DTNB reduction, TNB absorbance 405 nm; further: potency means the concentration at half of the fitted maximal effect; on the % scale 0 is the no-effect control and ±100 the full control effect; nearly all actives have a fitted effect of over 60% in size
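TGR 20 nM + NADPH 100 uM (dispensed conc.), cpd preinc 15 min RT; start with NADPH (500 uM addition) then DTNB (15 mM addition). Kinetic TNB absorbance, 405 nm filter. Four-parameter Hill fit across titration.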
HCV inhibitor: blocks hepatitis C virus. Potency, µM (top dose mostly 41.8 µM), without a hit: top-dose activity change, negative = inhibition, actives largely listed as inhibitors. 340,000 tested, 3.4% active. AID 651820. Huh7.5.1 HCVcc-Cre infection, luciferase reporter, 44 h; further: potency means the concentration at half of the fitted maximal effect; on the % scale 0 is the no-effect control and ±100 the full control effect
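Compounds are dispensed onto cells plated 4 h earlier at 1,000 per well, with HCVcc-Cre virus (about 0.5 moi) added next. Following 44 h of culture, luminescent signal is measured for 15 sec after 15 min with substrate at room temperature.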
Pf growth 96h: P. falciparum growth inhibition at 96 hour, primary screen for plastid delayed-death inhibitors; P. falciparum luciferase reporter growth, 96 h; 320,000 tested, 6.9% active; Potency, µM (top dose mostly 28.7 µM), inactives show at the top dose activity change, negative = inhibition, most hits filed as inhibitors; further: potency means the concentration at half of the fitted maximal effect; on the % scale 0 is the no-effect control and ±100 the full control effect
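Luminescence readout: decreased luciferase signal marks inhibited growth of reporter-expressing P. falciparum in infected red cells (2% hematocrit, 0.05% parasitemia final), exposed to compound two generations (96 h, 37 C, 5% CO2).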
Pf growth 48h: P. falciparum growth inhibition at 48 hours (one generation). P. falciparum luciferase growth in erythrocytes, 48 h. Potency, µM (series often up to 28.7 µM), inactives show at the top dose activity change, negative = inhibition, actives largely listed as inhibitors. 310,000 tested, 5.9% active. AID 504832; further: potency means the concentration at half of the fitted maximal effect; on the % scale 0 is the no-effect control and ±100 the full control effect
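Luciferase-expressing parasites in RBCs, 2% Hct / 0.1% parasitemia final; RPMI 1640 + 0.5% Albumax; 37 C, 5% CO2, one generation; luminescence read-out, lower signal = inhibition.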
SARS PLP yeast: SARS-CoV PLP inhibition in yeast | AID 485353 | Potency, µM (highest dose often 32.9 µM), without a hit: at the highest dose activity, positive = growth rescue, actives largely listed as activators | 330,000 tested, 0.19% active | S. cerevisiae expressing SARS-CoV PLpro, growth rescue; calls by dose curve; further: potency means the concentration at half of the fitted maximal effect; 0% is about no effect; nearly all actives have a fitted effect of over 55% in size
HCMV inh: blocks human cytomegalovirus replication; HFF cells, HCMV-luciferase reporter, 72 h; hits give low values; activity change, negative = inhibition, % at 57.5 µM; 410,000 tested, 4.5% active; in the data active means activity change below about -60%; inconclusive means no clear call, values can overlap the other calls; inactive means above about -39%; further: on the % scale 0 is the no-effect control and ±100 the full control effect
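After 16 h attachment at 37C, HFF cells received test compound and HCMV-luciferase (1 PFU/cell); reporter luminescence read 72 h later, data normalized against buffer-only and known inhibitor Salinomycin.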
Numbers without * were called inactive; ? = inconclusive; . = not tested or not shown; [ ] = dose if it differs, or a comment. An excerpt weighted towards active compounds, which were near 15% of everything screened. Unless noted, the call rests on the fitted dose curve; in most records, active means well fitted curve in the direction sought with a large enough effect; inconclusive means small, poorly fitted or top-dose-only effect, or another doubt; inactive means no such curve, though single readings can be large; an effect the other way counts as inactive or inconclusive.

SMILES	Sm TGR block	HCV inhibitor	Pf growth 96h	Pf growth 48h	SARS PLP yeast	HCMV inh
O=C(Nc1nccs1)C1CC=CCC1 (centres undefined)	-15%	8%	3%	18%	3%	-69*
COc1ccc(-c2nnc(SCC(=O)Nc3ncc(C)s3)n2-c2ccccc2)cc1OC	15%[11.4 µM]	?	.	.	-10%	105
COc1ccc(SC[C@H](Cc2ccccc2)N2CC[C@@H](C)CCC2=O)cc1	-16%	?	?	12µM*	3%	-36
O=C1NCCN2CCCC12 (centres undefined)	25µM*	13%	.	7%	0%	-11
O=C(CN1CCN(c2ccc(F)cc2)CC1)N1N=CCC1c1ccccc1 (centres undefined)	2%	11µM*	?	1%	2%	-13
CCN(CC)c1ccc(NC(=O)CCc2nnc3ccc(N4CCCC4)nn23)c(C)c1	-21%	-18%	?	12µM*	-1%	-11
CC(C)(C)c1ccc(S(=O)(=O)N2CCCCC2)cc1	-1%	-3%	12µM*	?	2%	-10
CCC(NC(=O)NC1=NCCS1)(C(F)(F)F)C(F)(F)F	-3%	-11%	0.21µM*	7%	-1%	2
O=C(CN(C(=O)CSc1nnc(COc2ccccc2)o1)c1ccc(F)cc1)NC1CCCC1	-3%	?	7%	9%	-3%	-31
Cc1ccc2c(c1)N(C(=O)N1CCC(C(=O)NCc3cccc(Br)c3)CC1)CCO2	32%	.	.	.	.	-22
Cc1ccc(CN(C)C(=O)c2cccc(S(=O)(=O)N3CCN(Cc4ccccc4)CC3)c2)o1	?	-15%	?	1%	-3%	-5
COC(=O)c1ccccc1NC(=O)CN1CCC(C(=O)c2ccc3c(c2)OCCO3)CC1	-1%	?	1.5µM*	8%	6%	-25
CCC(=O)Nc1ccc(S(=O)(=O)NCc2ccco2)cc1	0%	-2%	?	.	1%	-18
Clc1ccc([C@H](Cn2ccnc2)OCc2c(Cl)cccc2Cl)c(Cl)c1	.	.	2µM*	6.4µM*	.	.
Fc1ccc(CSc2nc3ncccc3[nH]2)cc1	4%	-4%	.	?	-26%	-31
COc1ccc(N2CCN(C(=O)CCc3nnc4ccc(N5CCCC5)nn34)CC2)cc1	-13%	13%	12µM*	?	-1%	-39
Cc1c(C(=O)Nc2cccc(C(F)(F)F)c2)oc2ccc3c(c12)C(=O)CC(C)(C)O3	-1%	.	.	.	.	5
S=C(NCc1ccccc1)NCc1ccccc1	10%	-8%	?	.	8%	?
Cc1ccc(Cn2cc(S(=O)(=O)c3cccc(C)c3)c(=O)c3cc(F)c(N4CCOCC4)cc32)cc1	1%	.	.	.	.	-27
O=C(Nc1ccc(N2CCOCC2)cc1N1CCOCC1)c1ccc(F)cc1	.	-7%	.	.	1%	-25
Cc1nc2cc(C(F)(F)F)ccc2n1C1CCN(Cc2nnnn2Cc2cccs2)CC1	-1%	9%	-89%	9.3µM*	1%	58
CCn1ccnc1CN(C)C(=O)CC1C(=O)NCCN1Cc1c(F)cccc1Cl (centres undefined)	?	11%	10µM*	48%	0%	-9
Cc1nc(-c2cccc(F)c2)sc1CCNC(=O)C(=O)Nc1ccc2c(c1)OCO2	-4%	.	.	.	.	11
CCOc1ccc(C2C(C(=O)c3ccc(C)o3)=C(O)C(=O)N2c2nc(C)c(C(=O)OC)s2)cc1 (centres undefined)	45µM*	-11%	30%	49%	0%	-26
COc1ccc(C(=O)Nc2ccc(NC(=O)c3ccccc3OC)nc2)cc1	-3%	?	28%	-2%	-2%	-28
SMILES	Sm TGR block	HCV inhibitor	Pf growth 96h	Pf growth 48h	SARS PLP yeast	HCMV inh
CN1CCN(c2ccc([N+](=O)[O-])c(Sc3nncn3C)c2)CC1	-5%	2%	?	-16%	0%	-15
CCC/C(=N\NC(=O)C1CC1)c1ccccc1	.	-6%	.	.	.	-13
CC(C)N1CCCC(C)(C(=O)Nc2nccc3ccccc23)C1 (centres undefined)	.	.	.	.	.	48
COC(=O)c1nc(NC(=O)c2cc(OC)c(OC)c(OC)c2)n[nH]1	32µM*	6%	-4%	-1%	-1%	18
Cc1ccc(-c2cc(C(=O)NCCCN3CCOCC3)c3ccccc3n2)cc1C	-11%	?	?	-96%	-1%	-92*
COc1ccc(/C=N/NC(=O)COc2cc(C)cc(C)c2)cc1COC(C)=O	-5%	16%	0%	6%	-9%	18
O=C(Nc1ccc(C2=NCCN2)cc1)c1ccc(Cl)c(C(=O)Nc2ccc(C3=NCCN3)cc2)c1	-22%	.	0.21µM*	2.3µM*	2%	.
CC(=O)Nc1cccc2c1Cc1ccccc1-2	-21%	?	32%	60%	-7%	.
CC(=O)c1ccccc1OC(=O)c1ccc([N+](=O)[O-])o1	16µM*	0%	52%	45%	0%	106
O=C(NCCc1ccc(F)cc1)C(=O)NCC(c1cccs1)S(=O)(=O)c1ccc(Cl)cc1 (centres undefined)	-27%	.	.	.	.	-18
Cc1ccc(CN(C)C(=O)C2CCCN2C(=O)c2cccs2)o1 (centres undefined)	7.9µM*	9%	-7%	7%	2%	-28
Cc1cc(Oc2ccc(N)cn2)cc(C)c1Cl	40µM*	?	24%	5%	-1%	25
O=C(O)C1C2CCC(C2)C1C(=O)NCCc1ccccc1 (centres undefined)	1%	3%	38%	19%	0%	21
CCOC(=O)C1(CCc2ccccc2)CCN(C(=O)c2cnc(C)cn2)CC1	-6%	12%	23%	-19%	-1%	1
CC(=O)Nc1ccc(NC(=O)c2ccc(N(C)S(=O)(=O)c3ccc(C)cc3)cc2)cc1	7%	-13%	10µM*	1%	3%	-8
C=CC[C@H](CC(=O)N(CCO)Cc1ccccc1)C(=O)NC[C@@H](OC(=O)[C@@H](CC=C)Cc1ccc(F)cc1)c1ccccc1	.	7.9µM*	.	.	-46%	42
O=C(CN(C1CCCCC1)S(=O)(=O)c1ccccc1)NCc1cccnc1	-24%	5%	9.3µM*	-30%	-14%	-6
Cc1cccc(COC[C@H](Cc2ccccc2)N2CCN(C(=O)c3ccc(Cl)c(Cl)c3)CCC2=O)c1	.	.	.	.	.	-9
CC12CCCCC1(O)[N+](=O)C1=C(CCCC1)N2[O-] (centres undefined)	?	26%	4.1µM*	10%	-11%	37
CCC1=Nc2cc(C(=O)NCCN3CCCC3)ccc2Sc2ccccc21	7%	?	2.3µM*	?	6%	?
Cc1cc(/C=N/Nc2nc(N3CCOCC3)nc(N3CCOCC3)n2)c(C)n1-c1ccccc1	-21%	?	62%	9.3µM*	-2%	-33
COc1ccc(C(=O)NCC(C)C)c(OC)c1	3%	?	9.3µM*	?	5%	-29
